From PubChem BioAssay
FBA Mtb inh – inhibits M. tuberculosis FBA enzyme | P9WQA3 | purified M. tuberculosis FBA, fluorescence read-out | inhibition, % at 1 µM | hit rate 2.3% among 360,000 | AID 588726; in the data active = inhibition above about 27%
Target sequence (P9WQA3 whole entry, looked up): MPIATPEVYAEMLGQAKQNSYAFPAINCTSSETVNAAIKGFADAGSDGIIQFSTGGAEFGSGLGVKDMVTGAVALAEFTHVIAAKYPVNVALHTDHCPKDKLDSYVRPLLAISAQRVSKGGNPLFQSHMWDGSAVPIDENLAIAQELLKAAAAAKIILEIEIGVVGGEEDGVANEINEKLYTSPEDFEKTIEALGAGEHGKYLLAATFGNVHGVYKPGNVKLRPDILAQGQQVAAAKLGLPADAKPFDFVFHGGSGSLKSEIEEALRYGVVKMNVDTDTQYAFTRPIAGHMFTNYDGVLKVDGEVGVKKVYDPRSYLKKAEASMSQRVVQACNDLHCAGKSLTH
Bead autofluor – flagged as autofluorescent in microsphere protease counterscreen; AID 624483; compound autofluorescence counterscreen, microsphere flow cytometry; hits give high values; hit rate 3.1% among 360,000; fluorescence intensity (no concentration beside the values); in the data active = fluorescence intensity above about 16000; inconclusive = no clear call, values can overlap the other calls
Anthrax LF prot – blocks Bacillus anthracis lethal factor protease; P15917; multiplex microsphere protease cleavage assay, LF; inhibition, % at 10 µM; hit rate 0.12% among 360,000
BoNT-F LC inh – blocks Botulinum neurotoxin F light chain protease; Multiplex microsphere protease cleavage assay, flow cytometry; inhibition, % at 10 µM; hit rate 0.22% among 360,000; in the data active = inhibition above about 35%, passing the limit was not always enough; inconclusive = no clear call, values can overlap the other calls
BoNT A protease – BoNT A light chain protease inhibition | multiplex microsphere protease substrate cleavage, flow cytometry | AID 588499 | inhibition, % at 10 µM | hit rate 0.17% among 360,000
GDH-TPI counter-1 – GDH-TPI coupled enzyme inhibition counter-screen; hit rate 1.2% among 360,000; GDH-TPI coupled enzyme counterscreen, NADH absorbance; AID 588335; inhibition, % at 4.8 µM; in the data active = inhibition above about 30%
Mtb FBA confirm – Mtb FBA inhibition, confirmed; shares compounds with FBA Mtb inh; hit rate 78% among 5,600; purified M. tuberculosis FBA, fluorescence read-out; inhibition, % at 1 µM; AID 651616; in the data active = inhibition above about 27%
GDH-TPI counter-2 – inhibits GDH-TPI coupling enzymes, flagging Mtb FBA hits; shares compounds with FBA Mtb inh; hit rate 81% among 5,600; AID 652141; GDH-TPI coupled enzyme counterscreen, fluorescence; inhibition, % at 1 µM; in the data active = inhibition above about 10%
Of the large screens only hits and unclear results are named; the others gave an inactive call (follow-up assays come after a bar, where shown). Compounds with a hit are over-represented: about 6.7% of the library has one in this group of screens. Cut-off read from the data, not from the text of the source, unless noted: active = inhibition above about 30%; inconclusive = no clear call, values can overlap the other calls; inactive = below that.

CCCCn1c(N)c(C(=O)OCCOC)c2nc3ccccc3nc21	FBA Mtb inh 55 | Mtb FBA confirm 31 | GDH-TPI counter-2 17
COc1cccc2cc(-c3csc(NC(=O)CCC(=O)NCCCN4CCC(C)CC4)n3)c(=O)oc12	none
CNC(=O)c1ccc(-c2ccccc2)s1	FBA Mtb inh 28 | Mtb FBA confirm 78 | GDH-TPI counter-2 53
CCCS(=O)(=O)NCCc1csc(-c2ccc(OC)c(OC)c2)n1	FBA Mtb inh 35 | Mtb FBA confirm 92 | GDH-TPI counter-2 78
Cc1ccccc1CC(=O)Nc1ccc2c(c1)c(=O)n(C)n2-c1ccccc1F	FBA Mtb inh 104 | Mtb FBA confirm 82 | GDH-TPI counter-2 72
Cc1ccc(-c2cc(C(=O)N3CCCC(C(F)(F)F)C3)c3ccccc3n2)o1 (stereo unspecified)	FBA Mtb inh 87 | Mtb FBA confirm 161 | GDH-TPI counter-2 90
C/C(=N\Nc1nc(-c2cc(C)ccc2C)cs1)c1cc2c(ccc3ccccc32)oc1=O	FBA Mtb inh 29 | Mtb FBA confirm 69 | GDH-TPI counter-2 43
CC(C)C(C)NC(=O)CN1C(=O)NC(C)(c2ccc3ccccc3c2)C1=O (stereo unspecified)	none
c1ccc(-c2nnc(-c3ccco3)o2)cc1	FBA Mtb inh 41.9 | Mtb FBA confirm 64.3 | GDH-TPI counter-2 49.0
Cc1cc(NCCCn2ccnc2)n2nc(-c3ccc(Cl)cc3)cc2n1	none
CCC(C)n1c(C)nc2c(c1=O)c1nc3ccccc3nc1n2CCC1=CCCCC1 (stereo unspecified)	FBA Mtb inh 32, Bead autofluor inconclusive, Anthrax LF prot inconclusive | Mtb FBA confirm active | GDH-TPI counter-2 active
Nc1c(C(=O)NCc2ccco2)c2nc3ccccc3nc2n1Cc1ccc(F)cc1	FBA Mtb inh 58.5 | Mtb FBA confirm 37.8 | GDH-TPI counter-2 36.9
CCSc1nc(=O)n(-c2ccccc2)c(C)c1C(C)=S	none
COc1ccc2[nH]c(-c3cccc(F)c3)cc(=O)c2c1	FBA Mtb inh 41.4 | Mtb FBA confirm inactive | GDH-TPI counter-2 inactive
CCCc1nc2oc(C(=O)OCC)c(N)c2c2c1COC(C)(C)C2	FBA Mtb inh 59 | Mtb FBA confirm 92 | GDH-TPI counter-2 89
O=C1ON=C(c2ccccc2)/C1=C/c1ccc(-c2ccccc2[N+](=O)[O-])o1	none
CSc1scc2c1-c1nc(SCC(=O)C(C)(C)C)ncc1CC2	FBA Mtb inh 30 | Mtb FBA confirm 67 | GDH-TPI counter-2 48
Cc1ccc2c(COC(=O)c3ccc(C)c(C)c3)cc(=O)oc2c1	none
O=C(CCNC(=O)c1ccc(Br)cc1)OCc1ccccc1Cl	Bead autofluor inconclusive
N#Cc1c(N2CCCCC2)nc(N)c2c(N)nc3c(c12)CC(c1ccccc1)O3 (stereo unspecified)	FBA Mtb inh 29.8 | Mtb FBA confirm 121.8 | GDH-TPI counter-2 102.4
O=C(Cn1cnc2ccccc2c1=O)Nc1ccc2c(c1)OCO2	none
COCCCNc1ccn2nc(-c3cccc(Cl)c3)cc2n1	FBA Mtb inh 35 | Mtb FBA confirm inactive | GDH-TPI counter-2 inactive
COC(=O)Cc1c(C)c2ccc(OC(=O)c3ccccc3)cc2oc1=O	FBA Mtb inh 79 | Mtb FBA confirm 99 | GDH-TPI counter-2 90
Cc1c(OC(C)C(=O)NCCCN2CCOCC2)ccc2c1oc(=O)c1ccccc12 (stereo unspecified)	FBA Mtb inh 74 | Mtb FBA confirm inactive | GDH-TPI counter-2 inactive
COc1ccc(-c2ncncc2-c2ccc(OC)c(OC)c2)c(O)c1	none
OCc1ccccc1-c1nc(NCc2ccccc2)nc2ccsc12	FBA Mtb inh 63 | Mtb FBA confirm inactive | GDH-TPI counter-2 inactive
CCOc1ccccc1CNC(=O)CCN1C(=O)COc2ccccc21	none
CCN(CC)CCN1C(=O)c2ccccc2NC1c1ccc(C)cc1 (stereo unspecified)	FBA Mtb inh 78.8, Bead autofluor 23099, BoNT A protease inconclusive | Mtb FBA confirm 63.3 | GDH-TPI counter-2 38.5
N#Cc1c(N2CCCC2)nc(N)c2c(N)nc(N3CCCC3)cc12	none (no result: Bead autofluor, Anthrax LF prot, BoNT-F LC inh, BoNT A protease)
c1ccc(-n2cnc3cc(NCc4ccncc4)ccc32)cc1	none
COc1c(Cl)cccc1-c1cn2ccccc2n1	FBA Mtb inh 68.1 | Mtb FBA confirm inactive | GDH-TPI counter-2 inactive
CCCN(CC1CC1)C(=O)COC(=O)c1oc2ccc(OCC)cc2c1C	FBA Mtb inh 41.9, Anthrax LF prot inconclusive, BoNT-F LC inh inconclusive, BoNT A protease inconclusive | Mtb FBA confirm active | GDH-TPI counter-2 185.6
O=C(/C=C/c1ccccc1)OCCCN=C1NS(=O)(=O)c2ccccc21	none
Cc1cc(=O)oc2c(C)c(OCC(=O)N3CCC(C(=O)O)CC3)ccc12	FBA Mtb inh 49.3 | Mtb FBA confirm inactive | GDH-TPI counter-2 15.5
O=c1oc2cc(OCc3c(F)c(F)c(F)c(F)c3F)ccc2cc1-c1ccccn1	none
COc1ccc(-c2[nH]ncc2CN(Cc2nccn2C)C(C)C)c(F)c1	none
Cc1ccc(-c2cc(C(=O)NCCCn3ccnc3)c3ccccc3n2)s1	FBA Mtb inh 110.2 | Mtb FBA confirm 154.4 | GDH-TPI counter-2 124.6
CN1CCc2c(sc(/N=C/c3cccs3)c2C(N)=O)C1	none
O=C(CSc1nc(-c2ccccc2)cs1)NCc1ccco1	none
CCc1noc(C)c1C(=O)N(C)CC(=O)Nc1ccc(OC)cc1	Bead autofluor inconclusive
Cc1ccc2c(CN3CCN(Cc4ccccc4)CC3)cc(=O)oc2c1C	none
CCc1ccccc1NC(=O)COc1cccc(-n2cnnn2)c1	none
CCOC(=O)c1cnn2c(C)cc(-c3ccccc3)nc12	FBA Mtb inh 53.7 | Mtb FBA confirm active | GDH-TPI counter-2 active
CCOC(=O)c1c(N)n(Cc2ccco2)c2nc3ccccc3nc12	FBA Mtb inh 77.4 | Mtb FBA confirm 198.3 | GDH-TPI counter-2 171.9
Cc1c(OCC(=O)N2CCC(C(N)=O)CC2)ccc2c1oc(=O)c1ccccc12	FBA Mtb inh 27.8 | Mtb FBA confirm 130.5 | GDH-TPI counter-2 101.2
OCCCc1nc2ccccc2n1CCCCOc1ccccc1	none
CCCOc1c(Br)cc(C2C3=C(CCCC3=O)N(C)C3=C2C(=O)CCC3)cc1OC	FBA Mtb inh 42.3 | Mtb FBA confirm active | GDH-TPI counter-2 active
CC1(C(=O)NS(=O)(=O)c2cccc(OC(F)F)c2)CCN1C(=O)CC1CCCC1 (stereo unspecified)	none
COc1ccc(Cc2nc3ccc(C(=O)NCC4COCCO4)cc3o2)cc1OC (stereo unspecified)	none
COc1cccc(N2CCN(C(=O)c3cc4c(s3)-c3ccccc3OC4)CC2)c1	none
COc1cccc(-c2nn(C)c3sc(C(=O)NCc4ccc(C)cc4)cc23)c1	none
